Screens deposited in PubChem by National Center for Advancing Translational Sciences (NCATS).
An excerpt weighted towards active compounds, which were near 10% of everything screened.
ELG1 DNA repair = ELG1-dependent DNA repair inhibition; HEK293T ELG1-luciferase reporter, luminescence, 16 h; DNA damage induced by 5-fluorouridine; Potency, µM (highest dose often 46.1 µM), most hits filed as inhibitors; hit rate 2.3% among 330,000; further: nearly all actives have a fitted effect of over 55% in size
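Reporter activity after DNA damage by 5-fluorouridine is monitored. Compound-treated cells incubate 16 hr at 37 °C, then ONE-Glo is added for 30 min before luminescence reading.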
VP16 counter = counter-screen for ROR gamma inhibitors: Gal4-VP16 reporter | Drosophila S2 Gal4-VP16 UAS-luciferase, luminescence, 20 h | Potency, µM (titrated, usually from 53.6 µM), usual class: inhibitors | hit rate 3.5% among 310,000;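 further: Gal4-VP16 expression switched on by copper sulfate through the metallothionein promoter; nearly all actives have a fitted effect of over 50% in size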
RORgamma inh = blocks mouse ROR gamma transcriptional activity | Potency, µM (doses to about 53.6 µM), usual class: inhibitors | hit rate 5.4% among 310,000 | P51450 | Drosophila S2 Gal4-RORgamma UAS-luciferase reporter, 20 h; further: nearly all actives have a fitted effect of over 60% in size
Target sequence (P51450 whole entry, looked up, the tested form may be a part): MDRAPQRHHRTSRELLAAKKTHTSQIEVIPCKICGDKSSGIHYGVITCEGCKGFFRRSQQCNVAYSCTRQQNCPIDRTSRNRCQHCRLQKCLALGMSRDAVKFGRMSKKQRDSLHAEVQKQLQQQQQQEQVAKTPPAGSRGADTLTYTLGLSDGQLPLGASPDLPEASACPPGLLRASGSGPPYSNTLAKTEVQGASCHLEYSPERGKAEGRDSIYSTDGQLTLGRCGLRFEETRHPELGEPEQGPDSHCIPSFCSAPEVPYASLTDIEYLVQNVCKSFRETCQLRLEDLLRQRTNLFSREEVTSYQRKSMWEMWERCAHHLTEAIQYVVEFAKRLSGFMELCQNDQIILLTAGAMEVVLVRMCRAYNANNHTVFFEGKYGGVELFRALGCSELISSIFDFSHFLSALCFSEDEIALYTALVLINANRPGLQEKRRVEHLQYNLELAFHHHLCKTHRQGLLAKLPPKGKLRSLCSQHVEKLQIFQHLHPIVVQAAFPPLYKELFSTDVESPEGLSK
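Stably transfected Drosophila Schneider cells are the test system, with ROR gamma fused to Gal4 and luciferase under UAS control; luminescence is read after 20 hr of 700 uM copper sulfate induction at ambient temperature.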
MCF10A rereplic = induces DNA re-replication in MCF 10a normal breast cells. MCF 10A DNA re-replication, Hoechst nuclear intensity, 48 h. Potency, µM (top dose mostly 46.1 µM), actives largely listed as activators. hit rate 2.9% among 350,000; further: nearly all actives have a fitted effect of over 50% in size
SW480 rereplic = DNA re-replication induction in SW480 cells | SW480 DNA re-replication, Hoechst DNA content imaging, 48 h | Potency, µM (doses to about 46.1 µM), actives largely listed as activators | hit rate 1.8% among 340,000; further: nearly all actives have a fitted effect of over 55% in size
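Cells (250 per well) received 23 nL compound or DMSO by pin tool and were kept 48 hr at 37 C, 5% CO2. Nuclei were then stained with Hoechst for 40 min and scanned for DNA content.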
Of the large screens only hits and unclear results are named; the others gave an inactive call. The call rests on the fitted dose curve; in most records, active means well fitted curve in the direction sought with a large enough effect; inconclusive means small, poorly fitted or top-dose-only effect, or another doubt; inactive means no such curve, though single readings can be large; an effect the other way counts as inactive or inconclusive.

CCOC(=O)N1CCN(C(=O)c2oc3ccc(S(=O)(=O)N4CC(C)CC(C)C4)cc3c2C)CC1 (centres undefined)	ELG1 DNA repair inconclusive, VP16 counter inconclusive, RORgamma inh inconclusive
COc1cccc([C@@H]2Oc3ccc(Br)cc3C[C@H]2OC(=O)Nc2ccc(C)c(Br)c2)c1	none (no result: ELG1 DNA repair, MCF10A rereplic, SW480 rereplic)
COC(=O)C(=N/Nc1ccccc1C(=O)OC)/C(C)=N/O	none
COc1cc(-c2nc(CCNC(=O)c3ccco3)cs2)cc(OC)c1OC	ELG1 DNA repair inconclusive
CCn1ncc(/C=C/C(=O)C2CC2)c1C	ELG1 DNA repair inconclusive
CC1C/C(=C/c2cccn2C)C(=O)/C(=C/c2cccn2C)C1 (centres undefined)	ELG1 DNA repair inconclusive, VP16 counter inconclusive, RORgamma inh 13µM, MCF10A rereplic 4.6µM, SW480 rereplic inconclusive
Clc1ccc(OCc2nnc(SCc3nc4ccccc4[nH]3)n2Cc2ccco2)cc1	ELG1 DNA repair 16µM, VP16 counter inconclusive, RORgamma inh inconclusive
CS(=O)(=O)c1ncc(Cl)c(C(=O)Nc2ccc(N3CCOCC3)cc2)n1	VP16 counter 3.2µM, RORgamma inh 3.2µM, SW480 rereplic 10µM
O=C(Nc1ccccc1)c1ccc2nc(-c3ccco3)c(-c3ccco3)nc2c1	ELG1 DNA repair 9.2µM, VP16 counter inconclusive, MCF10A rereplic 11.6µM, SW480 rereplic 18.4µM
COc1c(C)cc(C(=O)C2CCCN(C(=O)c3cccc(-n4cccn4)c3)C2)cc1C (centres undefined)	ELG1 DNA repair 23µM
FC(F)Oc1ccc(NC(=S)NCCc2ccccn2)cc1	VP16 counter 5µM, RORgamma inh 4.5µM
CCCN(CC(=O)Nc1ccccc1C)C(=O)CCl	ELG1 DNA repair 7.3µM, RORgamma inh inconclusive, MCF10A rereplic inconclusive
CC(=O)Nc1ccc(Nc2nc(-c3cc4ccccc4oc3=O)cs2)cc1	ELG1 DNA repair inconclusive, MCF10A rereplic inconclusive
Cc1onc(-c2ccccc2Cl)c1C(=O)NCCCc1ccccc1	none
CC(=O)c1cn(CCOc2cc(C)ccc2C)c2ccccc12	VP16 counter 4µM, RORgamma inh inconclusive
COc1ccc(-c2nnc(NC(=O)C(C)C)o2)cc1	VP16 counter inconclusive, RORgamma inh 11µM
C/C(=N\NC(=O)c1cccc(C)c1O)c1ccc(NC(=O)Cc2ccccc2)cc1	ELG1 DNA repair inconclusive, VP16 counter inconclusive, RORgamma inh 11µM, MCF10A rereplic inconclusive
COC(=O)c1cc(S(=O)(=O)N(Cc2ccccc2)C(C)(C)C)c[nH]1	MCF10A rereplic 23µM, SW480 rereplic 6.5µM
O=C(CCc1ccc(O)c(O)c1)NNC(=S)NCCc1ccccc1	MCF10A rereplic inconclusive
COc1cc(C(=O)NC(=S)NC(C)C)cc(OC)c1OC	ELG1 DNA repair inconclusive, VP16 counter inconclusive, RORgamma inh 7.94µM, SW480 rereplic inconclusive
COc1ccc(CCNC(=O)CNCC(c2ccccc2)N(C)C)cc1OC (centres undefined)	none
COCCN(C(=O)COC(=O)/C=C/c1ccc2ccccc2n1)c1c(N)n(Cc2ccccc2)c(=O)[nH]c1=O	ELG1 DNA repair 12µM, SW480 rereplic inconclusive (no result: VP16 counter, RORgamma inh)
CC(=O)Nc1ccc(NC(=O)c2ccc(OCc3c(C)noc3C)cc2)cc1	none (no result: VP16 counter, RORgamma inh)
CCCCC(=O)Nc1nc2ccc(C(=O)OC)cc2s1	ELG1 DNA repair inconclusive, VP16 counter inconclusive, RORgamma inh 8.91µM
CCOc1ccc(CN(C)C(=O)CNC(=O)c2sc3ccccc3c2Cl)cc1	none (no result: VP16 counter, RORgamma inh)
COc1ccc(C)c(-n2c(=O)n(Cc3ccccc3)c(=O)c3[nH]cnc32)c1	none
CCC(CC)C(=O)N1N=C(c2ccc(NS(C)(=O)=O)cc2)CC1c1ccc(C)cc1 (centres undefined)	ELG1 DNA repair inconclusive, RORgamma inh inconclusive
O=C(Nc1ccc(F)cc1)C1CCCN(S(=O)(=O)c2cccc3cccnc23)C1 (centres undefined)	ELG1 DNA repair inconclusive
C=CCn1c(C)cc(C(=O)CSc2nnc3n(CCC)c(=O)c4ccccc4n23)c1C	none (no result: ELG1 DNA repair, VP16 counter, RORgamma inh)
CNC(=S)NC12CC3CC(CC(C3)C1)C2	VP16 counter 7.9µM, RORgamma inh 2.5µM
CCCCN(CCCC)S(=O)(=O)c1ccc(C(=O)Nc2nnc(COC)o2)cc1	VP16 counter 1µM, RORgamma inh 0.45µM, MCF10A rereplic inconclusive, SW480 rereplic inconclusive
O=[N+]([O-])c1ccc(Sc2ncc3ccccn23)nc1	VP16 counter inconclusive, MCF10A rereplic inconclusive
CSC1=C(C#N)C(c2ccccc2Cl)C(C(C)=O)=C(C)N1 (centres undefined)	none
CCN1C(=O)[C@@H]2Cc3c([nH]c4ccccc34)C(c3ccc(OC)cc3)N2C1=S (some centres undefined)	ELG1 DNA repair inconclusive, MCF10A rereplic 21µM, SW480 rereplic inconclusive
CCOc1ccc(C2=CS/C(=C(\C#N)c3nnc4n3CCCCC4)N2CC)cc1	ELG1 DNA repair inconclusive
O=C(COc1ccccc1)Nc1cccc(-c2nn[nH]n2)c1	none
O=C(O)c1cc(-c2c[nH]c3ccccc23)nc2cc3ccccc3cc12	ELG1 DNA repair inconclusive, RORgamma inh 5µM (no result: MCF10A rereplic, SW480 rereplic)
Cc1noc(C)c1COc1cccc(C(=O)Nc2ccc(Br)cc2F)c1	ELG1 DNA repair inconclusive, MCF10A rereplic 5.8µM, SW480 rereplic 15µM (no result: VP16 counter, RORgamma inh)
Cc1ccccc1C(=O)NCC(=O)OC(C)C(=O)NCc1ccco1 (centres undefined)	none (no result: VP16 counter, RORgamma inh)
CCNc1ncc2nc(C)c(=O)n(CCOC)c2n1	none (no result: ELG1 DNA repair, MCF10A rereplic, SW480 rereplic)
CC(=O)N1CCOc2ccc(S(=O)(=O)N(C)c3ccc(C)cc3)cc21	none
CN(C)CCNC(=O)COc1ccc(C23CC4CC(CC(C4)C2)C3)cc1	VP16 counter inconclusive, RORgamma inh inconclusive, MCF10A rereplic 16µM, SW480 rereplic inconclusive
Cc1ccc(C(=O)O)cc1N1C(=O)c2cccc3c([N+](=O)[O-])ccc(c23)C1=O	ELG1 DNA repair inconclusive, VP16 counter 6.31µM, RORgamma inh 7.94µM, MCF10A rereplic 18.4µM, SW480 rereplic inconclusive
Cc1noc(C)c1COc1ccc(C(=O)NNC(=O)c2ccccc2)cc1	MCF10A rereplic 21µM, SW480 rereplic 13µM (no result: VP16 counter, RORgamma inh)
CCCCn1nnc(NC(=O)COc2ccc(Cl)c(C)c2)n1	none
Cc1c(C(=O)N(C)CCC#N)oc2ccc(S(=O)(=O)N3CC(C)CC(C)C3)cc12 (centres undefined)	ELG1 DNA repair 7.3µM
O=C(NC(=S)Nc1ccc(Br)cn1)c1cncc(Br)c1	RORgamma inh 0.5µM
CN(C(=O)CSc1cc(C(=O)c2nccn2C)c2ccccc2n1)c1ccccc1	none
CCn1c(SCC(=O)N/N=C/c2ccc(C)s2)nc2ccccc21	ELG1 DNA repair inconclusive, VP16 counter inconclusive, RORgamma inh inconclusive, MCF10A rereplic 13µM, SW480 rereplic inconclusive
Fc1cc2[nH]c(=S)[nH]c2c(Br)c1N1CCSCC1	ELG1 DNA repair inconclusive, RORgamma inh 11µM
COc1ccc(C2=NOC(Cn3nc(-c4ccccc4C)cc3C(=O)O)C2)cc1 (centres undefined)	MCF10A rereplic inconclusive (no result: VP16 counter, RORgamma inh)
COC(=O)c1cc(=O)n(CCc2ccccc2)c(=Nc2ccc(F)cc2)s1	RORgamma inh 8.9µM, MCF10A rereplic inconclusive
CCOc1ccc(Br)cc1S(=O)(=O)Nc1ncn[nH]1	none
CCN(c1ccccc1)S(=O)(=O)c1ccc(Cl)c(NC(=O)CNCc2ccccc2OC)c1	ELG1 DNA repair 18µM, MCF10A rereplic 16µM, SW480 rereplic inconclusive (no result: VP16 counter, RORgamma inh)
Cc1ccccc1OCC(=O)Nc1ccc(C(N)=O)cc1	ELG1 DNA repair inconclusive
CCCNC(=O)c1ccc(N2CCC3(CC2)CC(c2ccccc2)=NO3)c(NC(=O)c2ccccc2)c1	ELG1 DNA repair 6.51µM
CCOC(=O)C1C(=O)NC(C(=O)OCC)(C(=O)OCC)C1C(C)CC (centres undefined)	none (no result: ELG1 DNA repair, VP16 counter, RORgamma inh)
